# Inconclusive results are not listed. Activity calls are given as the source filed them. Calls follow the shape of the dose curve; as a rule, active = well fitted cell-killing curve with a large enough effect; inconclusive = small, poorly fitted or top-dose-only effect; inactive = no such curve, though single readings can be large or run the other way.
# Assay: qHTS of pediatric cancer cell lines to identify multiple opportunities for drug repurposing: Primary screen for SK-N-MC cells (AID 1347093);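 also: plate controls were DMSO neutral control for no effect and bortezomib for full effect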
# Details: SK-N-MC viability, CellTiter-Glo luminescence, 48 h; series mostly up to 46 µM; activity change, negative = cytotoxic: at the top concentration
# Procedure, shortened: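 Metabolically active cells were quantified by ATP-dependent luminescence (CellTiter-Glo, 15 min at room temperature) following 48 h treatment. Cells had been plated at 500-1,000 per well and settled for 5 h beforehand.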
row,SMILES,"activity change, negative = cytotoxic"
1,O=C(CN1CCN(Cc2ccc3c(c2)OCO3)CC1)N1c2ccccc2Sc2ccccc21,2.94% (inactive)
2,NS(=O)(=O)Cc1noc2ccccc12,-0.901% (inactive)
3,OC[C@H]1O[C@@H](Oc2ccc(O)cc2)[C@H](O)[C@@H](O)[C@@H]1O,-22% (inactive)
4,NCc1ccccc1Sc1ccccc1CO,-0.3% (inactive)
5,CCC1NC(=O)c2cc(S(N)(=O)=O)c(Cl)cc2N1 (stereo unspecified),-13.5% (inactive)
6,CC(=O)NO,-12.6% (inactive)
7,O=C(Nc1ccc([N+](=O)[O-])cc1)Nc1ccc([N+](=O)[O-])cc1,-15% (inactive)
8,C#C[C@]1(O)CC[C@H]2[C@@H]3CCC4=CC(=O)CC[C@@H]4[C@H]3CC[C@@]21CC,-16.4% (inactive)
9,Cc1ncc(CO)c(C=O)c1O,-26.6% (inactive)
10,COc1cc(C(=O)NCc2ccc(OCCN(C)C)cc2)cc(OC)c1OC,-18.8% (inactive)
11,Nc1ccc(S(=O)(=O)NCc2ccccc2)cc1,-31.3% (inactive)
12,CCCCCCCCCCCCSCCOCCO,9.77% (inactive)
13,O=C(O)CCNC(=O)c1ccccc1,-22.2% (inactive)
14,OCc1ccccn1,-1.35% (inactive)
15,NS(=O)(=O)c1ccc(Cl)c(S(N)(=O)=O)c1,-23.6% (inactive)
16,CCCN(CCC)S(=O)(=O)c1ccc(C(=O)O)cc1,-2.5% (inactive)
17,CC1CCc2c(N3CCC(O)CC3)c(F)cc3c(=O)c(C(=O)O)cn1c23 (stereo unspecified),107% (inactive)
18,CC(=O)NCCCCCC(=O)O,-13% (inactive)
19,COc1ccc2c(c1)c1c3n2CCN(C)C3=NCC1,-0.802% (inactive)
20,CCN(CC)CCOc1ccccc1C(=O)CCc1ccccc1,-6.39% (inactive)
21,CCN[C@@H]1C[C@H](N)[C@@H](OC2OC(CN)=CCC2N)[C@H](O)[C@H]1O[C@H]1OC[C@](C)(O)[C@H](NC)[C@H]1O (stereo partly specified),-24.4% [at 0.597 µM] (inactive)
